# Screening data deposited in PubChem BioAssay by National Center for Advancing Translational Sciences (NCATS).
# Rows were chosen to be rich in hits. Some 2.4% of all compounds tested hit in one or more screens of this group.
# PGK inhibitor = T. brucei PGK inhibition. PGK/GAPDH coupled, Kinase-Glo luminescence, 60 min. 380,000 tested, 0.043% active. AID 602233. Potency, µM (highest dose often 57.5 µM), inactives show top-dose activity change, negative = inhibition, most hits filed as inhibitors. P07378; note: % is set by controls: 0 for no effect and ±100 for the full control effect; nearly all actives have a fitted effect of over 60% in size
#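 Recombinant glycosomal PGK reaction used 1,3-bisphosphoglycerate generated in-well by GAPDH (100nM final) in 100mM TEA pH 7.6, 5mM MgCl2, 0.01% Tween-20. After 60 minutes at room temperature, ATP was read by Kinase-Glo Plus luminescence end-point.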
# Pol kappa inh-1 = DNA polymerase kappa (human) inhibition; 400,000 tested, 0.53% active; Potency, µM (titrated, usually from 107 µM), for inactives: top-dose activity, negative = inhibition, actives largely listed as inhibitors; purified Pol kappa, fluorescent DNA synthesis assay, 10 min; Q9UBT6; note: % is set by controls: 0 for no effect and ±100 for the full control effect
#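 Here, compound and 10 nM enzyme are combined for 15 min at room temperature; adding 50 nM substrate (final) starts DNA synthesis, tracked by fluorescence at 0 and 10 min against buffer-only wells.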
# POLB inh = inhibitors of human DNA polymerase beta; P06746; Pol beta primer extension/strand displacement, fluorescence kinetic; Potency, µM (doses to about 114 µM), inactives show at the top dose activity change, negative = inhibition, actives largely listed as inhibitors; 340,000 tested, 1.3% active; AID 485314; note: % is set by controls: 0 for no effect and ±100 for the full control effect
#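 Enzyme-only controls used 10 nM Pol beta; buffer lacking enzyme served as negative control. Compound preincubated 15 min, then 50 nM substrate added; 0 and 10 min reads at room temperature.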
# POLI inh = blocks human DNA polymerase iota activity; Q9UNA4; Pol iota fluorescent replication assay, 10 min; Potency, µM (top dose mostly 115 µM), inactives show at the highest dose activity, negative = inhibition, actives largely listed as inhibitors; 390,000 tested, 1% active; AID 588590
#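 Fluorescent replication assay read twice, at 0 min and 10 min after adding 50 nM (final) substrate. Enzyme (10 nM) and compounds were first incubated 15 min at room temperature; enzyme-free buffer wells were negative controls.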
# Pol eta inh-1 = DNA polymerase eta (human) inhibition | Q9Y253 | Potency, µM (doses to about 114 µM), for inactives: top-dose activity change, negative = inhibition, usual class: inhibitors | 390,000 tested, 1.2% active | AID 588591 | recombinant Pol eta, fluorescent DNA replication assay; note: % is set by controls: 0 for no effect and ±100 for the full control effect
# Target sequence (Q9Y253 whole entry, looked up): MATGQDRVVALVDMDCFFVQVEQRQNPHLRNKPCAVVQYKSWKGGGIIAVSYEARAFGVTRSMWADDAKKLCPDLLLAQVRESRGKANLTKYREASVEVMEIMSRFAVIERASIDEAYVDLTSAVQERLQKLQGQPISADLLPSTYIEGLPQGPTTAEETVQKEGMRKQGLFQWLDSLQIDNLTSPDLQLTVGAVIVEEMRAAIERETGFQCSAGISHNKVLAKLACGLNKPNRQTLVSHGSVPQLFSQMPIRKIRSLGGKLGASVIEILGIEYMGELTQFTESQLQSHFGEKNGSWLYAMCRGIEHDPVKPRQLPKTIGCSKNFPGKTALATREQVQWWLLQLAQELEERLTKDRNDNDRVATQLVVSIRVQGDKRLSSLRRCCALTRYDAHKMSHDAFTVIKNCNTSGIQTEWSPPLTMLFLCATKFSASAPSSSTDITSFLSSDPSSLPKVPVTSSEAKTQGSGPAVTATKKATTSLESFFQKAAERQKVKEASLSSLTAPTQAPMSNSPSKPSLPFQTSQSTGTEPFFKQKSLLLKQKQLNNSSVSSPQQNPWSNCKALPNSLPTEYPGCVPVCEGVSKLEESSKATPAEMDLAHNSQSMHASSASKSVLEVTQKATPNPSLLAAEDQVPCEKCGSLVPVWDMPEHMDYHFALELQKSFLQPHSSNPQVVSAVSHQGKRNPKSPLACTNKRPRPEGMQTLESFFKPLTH
#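 Pol eta (10 nM) was preincubated with compounds for 15 min at room temperature, after which fluorescent replication substrate (50 nM final) was added to start the reaction. Fluorescence was read kinetically at 0 and 10 min.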
# FEN1 inhibitor = inhibitors of human flap endonuclease 1 | Recombinant FEN1 flap cleavage, fluorescence, 15 min | 390,000 tested, 0.35% active | P39748 | Potency, µM (doses to about 114 µM), inactives show at the highest dose activity change, negative = inhibition, hits mostly inhibitors; note: % is set by controls: 0 for no effect and ±100 for the full control effect; nearly all actives have a fitted effect of over 65% in size
#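 Quantitative HTS format: each compound was titrated, incubated with 10 nM nuclease for 15 min at room temperature, then challenged with flap substrate at 50 nM final. Signal change over 15 min gave concentration–effect curves.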
# Pol kappa inh-2 = Pol kappa (human) inhibition, cherry-pick confirmation; 920 tested, 76% active; Potency, µM, hits mostly inhibitors; purified Pol-kappa, fluorescent strand-displacement substrate; shares compounds with Pol eta inh-1
# Pol eta inh-2 = confirmation of human DNA polymerase eta inhibitors | 2,600 tested, 64% active | shares compounds with Pol eta inh-1 | Pol eta primer extension, TAMRA/BHQ fluorescence, 10 min | Potency, µM, actives largely listed as inhibitors | AID 720502
# The depositor's hits bear a star; i = inactive; ? = inconclusive; . = no result shown; [ ] = remark or other dose. Calls come from the whole dose curve; as a rule, active = well fitted curve in the direction sought with a large enough effect; inconclusive = small, poorly fitted or top-dose-only effect, or another doubt; inactive = no such curve, though single readings can be large; an effect the other way counts as inactive or inconclusive. Potency is the fitted concentration of half-maximal effect.
SMILES,PGK inhibitor,Pol kappa inh-1,POLB inh,POLI inh,Pol eta inh-1,FEN1 inhibitor,Pol eta inh-2,others
Cc1cccc(N2CCN(C(=O)c3ccc4c(Cl)c5c(nc4c3)CCCC5)CC2)c1C,-3%,-4%,24%,22%,-4%,-7%,.,
C=CCn1c(SCC(=O)c2ccc(O)c(O)c2)nnc1-c1ccc(C)cc1,-10%,?,.,?,?,13%,.,
Cc1ccc(C)c(-n2c3nc(=O)[nH]c(=O)c-3cc3cc([N+](=O)[O-])ccc32)c1,-12%,?,35µM*,20µM*,13µM*,?,60*,
CC1=NN(c2ccc(C(=O)O)cc2)C(=O)/C1=C\c1ccc(OC(=O)c2cccs2)cc1,1%,-18%,?,?,22µM*,50µM*,?,
O=C(OCc1cc(=O)n2ccsc2n1)c1ccccc1NCCO,-8%,?,.,20µM*,22µM*,9%,?,
Cc1c(C(=O)O)cccc1-c1ccc(C=O)o1,-11%,?,28µM*,?,5µM*,-12%,85*,
O=C(Cc1n[nH]c(=O)[nH]c1=O)N/N=C/c1cccc(O)c1,-3%,4%,1%,1%,-8%,11%,.,
COc1cc(/C=C2/C(=O)NN(c3ccc(C)c(Cl)c3)C2=O)cc([N+](=O)[O-])c1O,.,4%,35µM*,8%,28µM*,?,85*,
Cc1cc(NC(=O)c2cc(-c3ccc(F)cc3)on2)nn1Cc1ccc(Cl)cc1,1%,-10%,4%,-3%,3%,-4%,.,
COc1cc(/C=C/C(=O)O)cc(S(=O)(=O)Nc2ccccc2C(=O)NCc2ccco2)c1OC,-1%,?,.,?,22µM*,6%,?,
N#CCc1ccc(NC(=O)/C=C/c2ccc([N+](=O)[O-])o2)cc1,-17%,?,?,45µM*,20µM*,4%,?,
C(=Nc1ccc(/C=C/c2ccnc3ccccc23)cc1)c1ccc2c(c1)OCO2,.,-72%,.,-26%,.,-33%,.,
CCCOc1ccc(-c2nn(-c3ccccc3)cc2/C=C2\SC(N)=NC2=O)cc1C,-9%,-10%,8%,-2%,-14%,5%,.,
CC1=NN(c2ccccc2)C(=O)/C1=C/c1ccc(-c2ccc(C)c(C(=O)O)c2)o1,-20%,-15%,.,?,25µM*,18µM*,?,
CC1=NN(c2ccc(Cl)c(C(=O)O)c2)C(=O)/C1=C\c1ccc(-c2ccc(C(=O)O)cc2)o1,-21%,?,16µM*,?,13µM*,?,?,Pol kappa inh-2=15*
N#Cc1c(-c2ccccc2)nc(SCC(=O)Nc2ccc(OC(F)(F)Cl)cc2)[nH]c1=O,-20%,5%,22µM*,12%,?,-24%,.,Pol kappa inh-2=?
COC(=O)COc1ccc(C2Nc3c(Cl)ccc(C(=O)O)c3C3C=CCC32)cc1 (stereo unspecified),-10%,?,?,?,28µM*,?,48*,
Cc1ccc2c(C(=O)CN3CCSCC3)c(C)[nH]c2c1,-6%,-15%,-14%,8%,-9%,-20%,.,
O=C(N/N=C/c1ccncc1)c1cccc(NC(=O)c2ccc(Cl)cc2)c1,-4%,-9%[60.1 µM],45µM*,?,-29%,?,.,Pol kappa inh-2=?
Oc1c(Br)cc(Br)cc1/C=N/Nc1ccc(Cl)nn1,-11%,-8%,-1%,-19%,-14%,6%,.,
N#CC1=C(N)Oc2n[nH]c(-c3ccccc3)c2C1c1cccnc1 (stereo unspecified),i,-2%,-17%,?,8%,-1%,.,
Cc1ccc(C(=O)Nc2nc(-c3ccco3)c(-c3ccco3)s2)o1,-4%,-31%,.,?,14µM*,?,60*,Pol kappa inh-2=15*
CCCCN(CCCC)c1ccc(/C=C/c2ccnc3ccccc23)cc1,.,3%,.,37%,.,0%,.,
COc1ccc(/C=C2\SC(=S)N(CCC(=O)Nc3ccccc3C(=O)O)C2=O)cc1,1%,-7%,8%,?,-3%,-21%,.,
C[C@@H]1[C@H](c2ccccc2)OCCS(=O)(=O)N1Cc1ccccc1Br,.,-17%,.,3%,.,-25%,.,
Cc1cc(NS(=O)(=O)c2ccc(NC(=O)c3cc4c(=O)n5ccccc5nc4s3)cc2)nc(C)n1,-6%,89µM*,?,50µM*,20µM*,-26%,60*,
Cc1cc(OCCCSc2nc(-c3ccc(C(C)(C)C)cc3)nc3cc(=O)[nH]n23)ccc1Cl,-1%,?,40µM*,?,79µM*,?,?,
COc1ccc(N2CC(C(=O)Nc3nnc(SCCC4OCCO4)s3)CC2=O)cc1 (stereo unspecified),0%,-29%,14µM*,-14%,35µM*,-22%,?,
CC(C)CSC1=NSC2=NC(=O)/C(=C\c3coc4ccccc4c3=O)C(=N)N12,-12%,-30%,45µM*,?,18µM*,?,76*,
